# Laboratory results reported in the supplement of paper PMC10037445.
# Over roughly 2,900 compounds, “NF-kB SEAP reporter activity, fold change vs agonist alone” has its median near 0.99; the highest 2% begin near 2.6. Shown is part of a subset that was picked to be rich in the highest values.
# Assays:
# RAW-Dual [1] = experiment: NF-kB SEAP reporter activity, fold change vs agonist alone; cytotoxicity flag (confluency mask): not cytotoxic; higher = enhanced NF-kB activity
# Method in brief: (§1)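 Supernatant from RAW-Dual macrophages was read after 20 hours for IRF by QuantiLuc luminescence and for NF-κB by QuantiBlue absorbance at 620 nm. The cells (50,000 cells/well in DMEM, 384-well plates, 37 °C, 5% CO2) had received 50 nL of library stock by pin tool and, 1 h later, a PRR agonist. Reporter activity is expressed relative to agonist-alone wells as fold change, and wells were flagged cytotoxic if IncuCyte confluency was under 70% of agonist controls in both mask sets.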
# RAW-Dual [2] = experiment: NF-kB SEAP reporter activity, fold change vs agonist alone; higher = enhanced NF-kB activity
# Method in brief: as §1
# RAW-Dual [3] = experiment: NF-kB SEAP reporter activity, fold change vs agonist alone; cytotoxicity flag (confluency mask): cytotoxic (confluency <70% of control); higher = enhanced NF-kB activity
# Method in brief: as §1
# [4] = agonist: ODN 1826 (TLR9) 0.5 ug/mL
# [5] = agonist: Pam2CSK4 (TLR2/6) 0.1 ug/mL
# [6] = agonist: Pam3CSK4 (TLR2/1) 0.1 ug/mL
# [7] = library stock concentration (final ~1000-fold dilution): 10 mM, cytotoxicity flag (confluency mask): not cytotoxic, agonist: Imiquimod (TLR7) […]
# [8] = library stock concentration (final ~1000-fold dilution): 10 mM, cytotoxicity flag (confluency mask): not cytotoxic, agonist: MPLA (TLR4) […]
# [9] = library stock concentration (final ~1000-fold dilution): 10 mM, cytotoxicity flag (confluency mask): cytotoxic (confluency <70% of control), agonist: MPLA (TLR4) […]
structure (smiles),measurement,setting,value
Cl.Cl.NC1CCC(NC2CC2c2ccccc2)CC1 (stereo unspecified) (library stock concentration (final ~1000-fold dilution): 10 mM),NF-kB SEAP reporter activity,RAW-Dual [1]; agonist: LPS (TLR4) 0.1 ug/mL,1.25
same,NF-kB SEAP reporter activity,RAW-Dual [1]; [4],0.222
same,NF-kB SEAP reporter activity,RAW-Dual [1]; [5],0.869
same,NF-kB SEAP reporter activity,RAW-Dual [1]; [6],0.615
Cl.Cl.NC1CCC(NC2CC2c2ccccc2)CC1 (stereo unspecified),NF-kB SEAP reporter activity,RAW-Dual [2]; [7],1.03
same,NF-kB SEAP reporter activity,RAW-Dual [2]; [8],1.37
CC12CCC(=O)C=C1C=CC1C2CCC2(C)C1CCC21CCC(=O)O1 (stereo unspecified) (library stock concentration (final ~1000-fold dilution): 10 mM),NF-kB SEAP reporter activity,RAW-Dual [1]; agonist: LPS (TLR4) 0.1 ug/mL,0.949
same,NF-kB SEAP reporter activity,RAW-Dual [1]; [4],1.05
same,NF-kB SEAP reporter activity,RAW-Dual [1]; [5],0.849
same,NF-kB SEAP reporter activity,RAW-Dual [1]; [6],0.874
CC12CCC(=O)C=C1C=CC1C2CCC2(C)C1CCC21CCC(=O)O1 (stereo unspecified),NF-kB SEAP reporter activity,RAW-Dual [2]; [8],1.05
Cl.O=C1Cc2cc(CCN3CCN(c4nsc5ccccc45)CC3)c(Cl)cc2N1 (library stock concentration (final ~1000-fold dilution): 10 mM),NF-kB SEAP reporter activity,RAW-Dual [1]; agonist: LPS (TLR4) 0.1 ug/mL,0.912
same,NF-kB SEAP reporter activity,RAW-Dual [1]; [4],0.338
same,NF-kB SEAP reporter activity,RAW-Dual [1]; [5],0.746
same,NF-kB SEAP reporter activity,RAW-Dual [1]; [6],0.865
Cl.O=C1Cc2cc(CCN3CCN(c4nsc5ccccc45)CC3)c(Cl)cc2N1,NF-kB SEAP reporter activity,RAW-Dual [2]; [7],0.412
same,NF-kB SEAP reporter activity,RAW-Dual [2]; [8],0.73
O=C1Nc2ccc(CN3C(=O)CSC3=O)cc2/C1=C/c1cc(CN2CCOCC2)c[nH]1 (library stock concentration (final ~1000-fold dilution): 10 mM),NF-kB SEAP reporter activity,RAW-Dual [1]; agonist: LPS (TLR4) 0.1 ug/mL,1.89
same,NF-kB SEAP reporter activity,RAW-Dual [1]; [4],1.3
same,NF-kB SEAP reporter activity,RAW-Dual [1]; [5],0.605
same,NF-kB SEAP reporter activity,RAW-Dual [1]; [6],1.13
O=C1Nc2ccc(CN3C(=O)CSC3=O)cc2/C1=C/c1cc(CN2CCOCC2)c[nH]1,NF-kB SEAP reporter activity,RAW-Dual [2]; [7],1.07
same,NF-kB SEAP reporter activity,RAW-Dual [2]; [8],1.43
CCC(=O)OC(OP(=O)(CCCCc1ccccc1)CC(=O)N1CC(C2CCCCC2)CC1C(=O)O)C(C)C (stereo unspecified) (library stock concentration (final ~1000-fold dilution): 10 mM water),NF-kB SEAP reporter activity,RAW-Dual [1]; agonist: LPS (TLR4) 0.1 ug/mL,0.941
same,NF-kB SEAP reporter activity,RAW-Dual [1]; [4],1.05
same,NF-kB SEAP reporter activity,RAW-Dual [1]; [5],1.01
same,NF-kB SEAP reporter activity,RAW-Dual [1]; [6],0.946
CCC(=O)OC(OP(=O)(CCCCc1ccccc1)CC(=O)N1CC(C2CCCCC2)CC1C(=O)O)C(C)C (stereo unspecified),NF-kB SEAP reporter activity,"RAW-Dual [2]; library stock concentration (final ~1000-fold dilution): 10 mM water, cytotoxicity flag (confluency mask): not cytotoxic, agonist: Imiquimod (TLR7) […]",0.795
same,NF-kB SEAP reporter activity,"RAW-Dual [2]; library stock concentration (final ~1000-fold dilution): 10 mM water, cytotoxicity flag (confluency mask): not cytotoxic, agonist: MPLA (TLR4) […]",0.935
CN(C)c1ccc(O)c2c1CC1CC3C(N(C)C)C(=O)C(C(N)=O)=C(O)C3(O)C(=O)C1=C2O (stereo unspecified) (library stock concentration (final ~1000-fold dilution): 5 mM),NF-kB SEAP reporter activity,RAW-Dual [1]; agonist: LPS (TLR4) 0.1 ug/mL,1.03
same,NF-kB SEAP reporter activity,RAW-Dual [1]; [4],1.15
same,NF-kB SEAP reporter activity,RAW-Dual [1]; [5],0.833
same,NF-kB SEAP reporter activity,RAW-Dual [1]; [6],0.759
CN(C)c1ccc(O)c2c1CC1CC3C(N(C)C)C(=O)C(C(N)=O)=C(O)C3(O)C(=O)C1=C2O (stereo unspecified),NF-kB SEAP reporter activity,"RAW-Dual [2]; library stock concentration (final ~1000-fold dilution): 5 mM, cytotoxicity flag (confluency mask): not cytotoxic, agonist: Imiquimod (TLR7) […]",1.25
same,NF-kB SEAP reporter activity,"RAW-Dual [2]; library stock concentration (final ~1000-fold dilution): 5 mM, cytotoxicity flag (confluency mask): not cytotoxic, agonist: MPLA (TLR4) […]",0.933
CN(C)CCC=C1c2ccccc2C(C)(C)c2ccccc21.Cl (library stock concentration (final ~1000-fold dilution): 10 mM),NF-kB SEAP reporter activity,RAW-Dual [3]; agonist: LPS (TLR4) 0.1 ug/mL,1.45
same,NF-kB SEAP reporter activity,RAW-Dual [3]; [4],0.727
same,NF-kB SEAP reporter activity,RAW-Dual [3]; [5],0.53
same,NF-kB SEAP reporter activity,RAW-Dual [3]; [6],0.8
CN(C)CCC=C1c2ccccc2C(C)(C)c2ccccc21.Cl,NF-kB SEAP reporter activity,RAW-Dual [2]; [9],1.4
O=C(NO)c1cnc(NC2(c3ccccc3)CC2)nc1,NF-kB SEAP reporter activity,"RAW-Dual [2]; library stock concentration (final ~1000-fold dilution): 10 mM, cytotoxicity flag (confluency mask): cytotoxic (confluency <70% of control), agonist: Imiquimod (TLR7) […]",1.46
same,NF-kB SEAP reporter activity,RAW-Dual [2]; [9],2.22
O=C(NO)c1cnc(NC2(c3ccccc3)CC2)nc1 (library stock concentration (final ~1000-fold dilution): 10 mM),NF-kB SEAP reporter activity,RAW-Dual [3]; agonist: LPS (TLR4) 0.1 ug/mL,2.94
same,NF-kB SEAP reporter activity,RAW-Dual [3]; [4],1.6
same,NF-kB SEAP reporter activity,RAW-Dual [3]; [5],0.654
same,NF-kB SEAP reporter activity,RAW-Dual [3]; [6],1.4
